Data as given in PubChem BioAssay (NCI).
The panel holds about 83,000 compounds, 20% with a hit somewhere; the sample as a whole holds those more often.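 Negative percent growth values reflect cell death: -40 means 40% of the cells present at the start died, and -100 means all died.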 Active and inactive are the calls of the source. The calls were made as follows: active = growth percent below 10; inactive = the rest.

Columns and labels:
Assay in all cases: NCI-60 one-dose screen, 48 h (100 = growth as untreated, 0 = no growth, -100 = all killed)
Details in all cases: 10 µM unless noted
BT-549 breast = tested on: BT-549 breast
MDA-MB-435 melanoma = tested on: MDA-MB-435 melanoma
SW-620 colon = tested on: SW-620 colon
MCF7 breast = tested on: MCF7 breast
HCT-116 colon = tested on: HCT-116 colon
HCC-2998 colon = tested on: HCC-2998 colon
KM12 colon = tested on: KM12 colon

Measured: growth

CCN1CCN(c2ccc(NC(=O)Nc3nc4ccc(-c5ccccc5OC)cc4s3)cc2)CC1
active: MDA-MB-435 melanoma -85.5% | SW-620 colon -70% | MCF7 breast -70.8% | HCT-116 colon -82.3% | HCC-2998 colon -88.1% | KM12 colon -83.5%
inactive: BT-549 breast 31.6%

O=C(/C(=C/c1ccc([N+](=O)[O-])cc1)SCc1ccc(F)cc1)c1ccc(Cl)cc1
active: SW-620 colon 1.44% | MCF7 breast -21.8% | HCT-116 colon 0.116%
inactive: BT-549 breast 84.9% | MDA-MB-435 melanoma 43.9% | HCC-2998 colon 84.3% | KM12 colon 19.5%

O=c1c2ccccc2oc2ccc(OCCCCCN3CCCCCC3)cc12
inactive: BT-549 breast 78.5% | MDA-MB-435 melanoma 73.8% | SW-620 colon 77.7% | MCF7 breast 68.2% | HCT-116 colon 58.4% | HCC-2998 colon 84.6% | KM12 colon 68.6%

CCOC(=O)c1c(C)nc2c(c1N)/C(=C/c1ccc[nH]1)C(=O)N2Cc1ccc(C(F)(F)F)cc1
inactive: BT-549 breast 58.4% | MDA-MB-435 melanoma 90.9% | SW-620 colon 66% | MCF7 breast 45.1% | HCT-116 colon 28.4% | HCC-2998 colon 91.2% | KM12 colon 81.6%

Cc1ccc(C(=O)O)o1
inactive: BT-549 breast 97.9% | MDA-MB-435 melanoma 108% | SW-620 colon 107% | MCF7 breast 105% | HCT-116 colon 96.1% | HCC-2998 colon 102% | KM12 colon 96.9%

CCC1=C[C@H]2CN(CCc3c([nH]c4ccccc34)[C@@](C(=O)OC)(c3cc4c(cc3OC)N(C)[C@H]3[C@@](O)(C(=O)OC)[C@H](OC(C)=O)[C@]5(CC)[C@@H]6C[C@@H]6CN6CC[C@]43[C@@H]65)C2)C1
active: MDA-MB-435 melanoma -32.6% | MCF7 breast 7.76% | HCT-116 colon 4.74%
inactive: BT-549 breast 16.1% | SW-620 colon 29.2% | HCC-2998 colon 22.2% | KM12 colon 16.2%

Cc1cc(C)nc(NS(=O)(=O)c2ccc(Nc3ccc4c5c(n(CCCN(C)C)c(=O)c4c3)-c3ccccc3C5=O)cc2)n1
inactive: BT-549 breast 91.8% | MDA-MB-435 melanoma 98.8% | SW-620 colon 54.2% | MCF7 breast 30.6% | HCT-116 colon 56.4% | HCC-2998 colon 73.6% | KM12 colon 71.6%

C=C(C)[C@@H]1CC[C@]2(C(=O)OCCCC[P+](c3ccccc3)(c3ccccc3)c3ccccc3)CC[C@]3(C)[C@H](CC[C@@H]4[C@@]5(C)CC[C@H](OC(=O)C(Cl)Cl)C(C)(C)[C@@H]5CC[C@]43C)[C@@H]12
active: BT-549 breast -71.6% | MDA-MB-435 melanoma -62.3% | SW-620 colon 0.909% | MCF7 breast 3.36% | HCT-116 colon -76.3% | HCC-2998 colon -62.8% | KM12 colon -54.8%

CC(C)C1=C[C@@]23CC[C@H]4[C@](C)(COCCC#N)CCC[C@]4(C)[C@H]2C[C@@H]1[C@@H]1[C@H]3[C@@H](OCCC#N)CC[C@@H]1OCCC#N
inactive: BT-549 breast 39.4% | MDA-MB-435 melanoma 40.1% | SW-620 colon 47.4% | HCT-116 colon 24.6% | HCC-2998 colon 44.4% | KM12 colon 32.7%
active: MCF7 breast 9.61%

Cc1c(O)c(=O)ccn1-c1nc2ccccc2s1
inactive: BT-549 breast 93.4% | MDA-MB-435 melanoma 99.7% | SW-620 colon 94.9% | MCF7 breast 98.6% | HCT-116 colon 95.8% | HCC-2998 colon 114% | KM12 colon 98.5%

C=C(C)[C@@H]1CC[C@]2(C(=O)n3ccnc3)CC[C@]3(C)[C@H](CC[C@@H]4[C@@]5(C)CCCNC(C)(C)[C@@H]5CC[C@]43C)[C@@H]12
inactive: BT-549 breast 40.2% | KM12 colon 28.4%
active: MDA-MB-435 melanoma -34.4% | SW-620 colon -62.8% | MCF7 breast -20.3% | HCT-116 colon -76.7% | HCC-2998 colon 6.43%

COC(=O)/C=C/c1cc(OC)c2c(c1)[C@@H](C(=O)OC)[C@H](c1ccc(OC)c(OC)c1)O2
inactive: BT-549 breast 36.7% | SW-620 colon 30.4% | MCF7 breast 19.6% | HCT-116 colon 15.9% | HCC-2998 colon 59.5% | KM12 colon 27.6%
active: MDA-MB-435 melanoma -42.3%

CC1CCCN(CCCCCOc2ccc3oc4ccccc4c(=O)c3c2)C1 (centres undefined)
inactive: BT-549 breast 74.3% | MDA-MB-435 melanoma 46% | SW-620 colon 70.1% | MCF7 breast 63.1% | HCT-116 colon 52.7% | HCC-2998 colon 85.3% | KM12 colon 64.3%

CCCn1c2cc(OCc3cn(-c4ccc(Cl)cc4)nn3)ccc2c2ccnc(C)c21
inactive: BT-549 breast 87.2% | MDA-MB-435 melanoma 101% | SW-620 colon 74.8% | MCF7 breast 73.3% | HCT-116 colon 41.6% | HCC-2998 colon 92.7% | KM12 colon 74.1%

CC(=O)c1c(OCC#N)ccc2c(C)cc(=O)oc12
inactive: BT-549 breast 118% | MDA-MB-435 melanoma 107% | SW-620 colon 96.8% | MCF7 breast 99.2% | HCT-116 colon 101% | HCC-2998 colon 109% | KM12 colon 107%

COc1cc(/C=C/C(=O)c2ccc(NC(=O)CSc3nnc(-c4cc(OC)c(OC)c(OC)c4)n3-c3ccccc3)cc2)cc(OC)c1OC
active: BT-549 breast -19.6% | MDA-MB-435 melanoma -36.1% | SW-620 colon -76.4% | HCT-116 colon -80.6% | HCC-2998 colon -91.8% | KM12 colon -6.65%
inactive: MCF7 breast 11.2%

CCCCC(=O)Nc1c(C(=O)Nc2ccccc2)sc2nc3c(cc12)C(OC(=O)CCCC)CCC3 (centres undefined)
inactive: BT-549 breast 85.4% | MDA-MB-435 melanoma 108% | SW-620 colon 50.1% | MCF7 breast 82.9% | HCT-116 colon 101% | HCC-2998 colon 101% | KM12 colon 99.9%

CCSc1ccc(C2C(Br)C(=O)N2c2cc(OC)c(OC)c(OC)c2)cc1 (centres undefined)
active: MDA-MB-435 melanoma -1.6% | HCT-116 colon 4.7%
inactive: BT-549 breast 13.8% | SW-620 colon 23% | MCF7 breast 13.2% | HCC-2998 colon 31.7% | KM12 colon 17%

COc1ccc(/C=C(/C(=O)N2CCCC2)c2cc(OC)c(OC)c(OC)c2)cc1
active: MDA-MB-435 melanoma -18.3%
inactive: BT-549 breast 61.1% | SW-620 colon 22.1% | MCF7 breast 24.8% | HCT-116 colon 23.8% | HCC-2998 colon 80.1% | KM12 colon 31.9%

Cc1cccc(NC(=O)c2sc3nc4c(cc3c2N)CN(Cc2ccccc2)CC4)c1C
active: MDA-MB-435 melanoma -25.2%
inactive: BT-549 breast 54% | SW-620 colon 24.3% | MCF7 breast 22.4% | HCT-116 colon 29.2% | HCC-2998 colon 55.8% | KM12 colon 25.7%

COc1cc(-c2cn(-c3ccc(Cl)c(Cl)c3)c(=O)[nH]2)cc(OC)c1OC
inactive: BT-549 breast 102% | MDA-MB-435 melanoma 96.4% | SW-620 colon 109% | MCF7 breast 87.7% | HCT-116 colon 78.7% | HCC-2998 colon 99.9% | KM12 colon 90.8%

COc1cc(/C=N/Nc2nc(-c3ccc(F)cc3)c(C#N)c(N3CCOCC3)n2)ccc1O
inactive: BT-549 breast 94.3% | MDA-MB-435 melanoma 97% | SW-620 colon 95% | MCF7 breast 93.2% | HCT-116 colon 96.8% | HCC-2998 colon 117% | KM12 colon 103%

COc1cc2c(cc1OCCCOc1cc3c(cc1OC)C(=O)N1CC(F)(F)C[C@H]1C=N3)N=C[C@@H]1CC(F)(F)CN1C2=O
inactive: MCF7 breast 13.8%
active: BT-549 breast -38.5% | MDA-MB-435 melanoma -11.8% | SW-620 colon 1.84% | HCT-116 colon 4.77% | HCC-2998 colon -7.61% | KM12 colon -18.5%

CSc1nc(-c2ccc(F)cc2)c(C#N)c(N2CCOCC2)n1
inactive: BT-549 breast 95.3% | MDA-MB-435 melanoma 105% | SW-620 colon 97.5% | MCF7 breast 90.4% | HCT-116 colon 96.6% | HCC-2998 colon 101% | KM12 colon 101%

O=[N+]([O-])c1cccc(CN(Cc2cccc([N+](=O)[O-])c2O)c2ccccc2)c1O
inactive: BT-549 breast 88.9% | MDA-MB-435 melanoma 91.4% | SW-620 colon 56.9% | MCF7 breast 84.8% | HCT-116 colon 15.7% | HCC-2998 colon 67.1% | KM12 colon 88.5%

COc1ccc2c(c1)Oc1nc(N)c(C#N)c(N)c1C2Sc1ccc(O)cc1 (centres undefined)
inactive: BT-549 breast 92.4% | MDA-MB-435 melanoma 99.5% | SW-620 colon 68.6% | MCF7 breast 33.6% | HCT-116 colon 89.6% | HCC-2998 colon 98.5% | KM12 colon 97.9%

COc1ccc(C(C)c2cc(OC)c(OC)c(OC)c2)cc1 (centres undefined)
active: MDA-MB-435 melanoma -42.6% | HCT-116 colon 4.67% | KM12 colon 9.1%
inactive: BT-549 breast 24.6% | SW-620 colon 27% | MCF7 breast 13.8% | HCC-2998 colon 30.2%
